Laboratory results published in PubChem BioAssay (NCATS).
Records with an inconclusive call do not appear. Active and inactive are the calls of the source. Calls come from the whole dose curve; as a rule, active = well fitted curve in the direction sought with a large enough effect; inconclusive = small, poorly fitted or top-dose-only effect, or another doubt; inactive = no such curve, though single readings can be large; an effect the other way counts as inactive or inconclusive.

What was measured:
[1] = target: Glutathione peroxidase 1 (Homo sapiens) (UniProt P07203); experiment: Primary qHTS Assay for Inhibitors of Recombinant Selenoprotein Glutathione Peroxidase 1 (GPX1) (AID 1845191); note: nearly all actives have a fitted effect of over 65% in size; for activity, negative = inhibition: % is set by controls: 0 for no effect and ±100 for the full control effect
How it was run: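 NADPH consumption tracked by fluorescence at 340/450 nm between t=0 and t=15 min, room temperature. Final mix: 10 nM GPX1, 100 nM glutathione reductase, 1 mM GSH, 0.5 mM NADPH, 0.5 mM cumene hydroperoxide, 0.01% BSA; 30 min compound–enzyme preincubation.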

[2] = target: Phospholipid hydroperoxide glutathione peroxidase GPX4 (Homo sapiens) (UniProt P36969); experiment: Primary qHTS Assay for Inhibitors of Recombinant Selenoprotein Glutathione Peroxidase 4 (GPX4) (AID 1845192); note: series mostly up to about 50 µM; % is set by controls: 0 for no effect and ±100 for the full control effect; nearly all actives have a fitted effect of over 65% in size
How it was run: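 NADPH consumption followed by fluorescence at 340/450 nm, t=0 and after 15 min at room temperature. Reaction started with cumene hydroperoxide (0.5 mM final) after 30 min compound–GPX4 preincubation; final 200 nM GPX4, 100 nM GR, 1 mM GSH, 0.5 mM NADPH.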

[3] = target: Luciferin 4-monooxygenase (Photinus pyralis) (UniProt P08659); experiment: Primary firefly luciferase (FLuc) qHTS assay for identification of artifact compounds. (AID 1845220); note: nearly all actives have a fitted effect of over 60% in size;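 for activity change, negative = inhibition: series mostly up to about 54 µM; plate controls were DMSO vehicle for no effect and no enzyme for full effect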
How it was run: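 Cell-free, 1536-well qHTS. Buffer pH 7.6 with 0.01% Tween-20 and 0.05% BSA; 10 uM D-luciferin, 10 uM ATP; 10 nM P. pyralis luciferase; luminescence after 5 min.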

[4] = Primary fluorescence-based thiol-reactive (MSTI) qHTS assay for identification of artifact compounds. (AID 1845221); note: nearly all actives have a fitted effect of over 65% in size; note: potency is the fitted concentration of half-maximal effect;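 for activity change, negative = thiol reactive: series mostly up to about 54 µM; thiol-reactive compounds lower the probe fluorescence signal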
How it was run: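 Thiol-reactive compounds detected by quenching of 4 uM MSTI fluorescence (525/598 nm) after 1 h room-temperature dark incubation in PBS pH 7.4, 2% DMSO. qHTS titration; percent inhibition Hill-fitted against Acetyl-MSTI/MSTI controls.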

[5] = system: Nanoluciferase (engineered Oplophorus gracilirostris luciferase); experiment: Primary Nanoluciferase (NLuc) qHTS assay for identification of artifact compounds. (AID 1845222);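 note: series mostly up to about 54 µM; 0% = DMSO and -100% = no enzyme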
How it was run: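 Compounds are pinned into diluted (1:55) conditioned medium of NLuc-expressing S16 cells and held 15 min at room temperature protected from light. Nano-Glo substrate follows, and luminescence is read 5 min later.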

Phospholipid hydroperoxide glutathione peroxidase GPX4 (Homo sapiens), sequence (P36969 whole entry, looked up): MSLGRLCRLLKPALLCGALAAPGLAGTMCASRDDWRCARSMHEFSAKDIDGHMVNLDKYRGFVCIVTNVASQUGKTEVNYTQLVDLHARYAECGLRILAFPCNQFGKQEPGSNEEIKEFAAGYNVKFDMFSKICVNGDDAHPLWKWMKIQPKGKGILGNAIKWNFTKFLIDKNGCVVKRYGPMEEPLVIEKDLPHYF
Glutathione peroxidase 1 (Homo sapiens), sequence (P07203 whole entry, looked up): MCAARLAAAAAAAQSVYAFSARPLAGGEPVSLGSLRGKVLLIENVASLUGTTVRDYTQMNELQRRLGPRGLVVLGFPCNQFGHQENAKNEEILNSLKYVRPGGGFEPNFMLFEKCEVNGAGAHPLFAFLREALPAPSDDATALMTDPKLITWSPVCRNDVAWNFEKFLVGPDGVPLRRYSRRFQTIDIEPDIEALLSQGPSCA

C=C(COC(=O)CC(C)C)C1Cc2cc(C(C)=O)ccc2O1 (stereo not given)
inactive: Potency [1] | Potency [2] | Potency [3] | Potency [4] | Potency [5]

CC(C)C1(O)NC(=O)C(CC2(O)c3ccccc3N3C(=O)C(C)(C)NC32)n2c1nc1ccccc1c2=O (stereo not given)
inactive: Potency [1] | Potency [2] | Potency [3] | Potency [4] | Potency [5]

C/C=C/C=C/[C@@H]1O[C@](O)([C@H](CC)C(=O)NC/C=C/C=C(\C)[C@@H](OC)[C@@H](C)[C@@H]2O[C@H](/C=C/C=C/C=C(\C)C(=O)c3c(O)ccn(C)c3=O)[C@H](O)[C@@H]2O)[C@H](O)[C@H](O)C1(C)C
inactive: Potency [1] | Potency [2] | outcome [3] inactive [at 11.6 µM] | activity change, negative = thiol reactive [4] 94.3% [at 11.5 µM] | activity, negative = inhibition [5] -0.199% [at 11.6 µM]

CC1(C)CC[C@]2(C(=O)O[C@@H]3O[C@H](CO)[C@@H](O)[C@H](O)[C@H]3O)CC[C@]3(C)C(=CCC4[C@@]5(C)C[C@@H](O)[C@H](O)[C@@](C)(CO)C5[C@H](O)C[C@]43C)C2[C@@H]1O (stereo not given in full)
active: Potency [4] 3.16 µM
inactive: Potency [1] | Potency [2] | Potency [3] | Potency [5]

CC1(C)CCC[C@@]2(C)[C@H]1[C@H](O)C=C(CO)[C@]2(O)CO
inactive: Potency [1] | Potency [2] | Potency [3] | Potency [4] | Potency [5]

C[C@@H]1O[C@@H](O[C@H]2[C@H](OC(=O)[C@]34CCC(C)(C)C[C@H]3C3=CCC5[C@@]6(C)CC[C@H](O[C@@H]7O[C@H](CO[C@@H]8OC[C@H](O)[C@H](O)[C@H]8O)[C@@H](O)[C@H](O)[C@H]7O)C(C)(C)C6CC[C@@]5(C)[C@]3(C)C[C@H]4O)OC[C@@H](O)[C@@H]2O)[C@H](O)[C@H](O[C@@H]2OC[C@](O)(CO)[C@H]2O)[C@H]1O[C@@H]1OC[C@H](O)[C@H](O[C@@H]2OC[C@@H](O)[C@H](O)[C@H]2O)[C@H]1O (stereo not given in full)
inactive: Potency [1] | Potency [2] | activity change, negative = inhibition [3] -1.94% [at 11.6 µM] | activity change, negative = thiol reactive [4] 415% [at 11.5 µM] | activity, negative = inhibition [5] 0.577% [at 11.6 µM]
